Source: PubChem BioAssay (NCI)
This is part of a sample that, as a whole, favours compounds with a hit. Of some 79,000 tested, about 15% had one in any assay. Unmarked numbers belong to inactive results. Activity calls are given as the source filed them. Rule as the data show it: active = growth inhibition above about 70%; inactive = the rest.

Columns and labels:
[1] = NCI Yeast Anticancer Drug Screen. Data for the rad52 strain (AID 147);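 also: 0% = growth of vehicle-treated control cultures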; settings: S. cerevisiae rad52 mutant growth inhibition, hits give high values
In short: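 Growth of repair-deficient yeast cells was compared between compound-treated and vehicle-treated cultures to give percent inhibition.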

[2] = NCI Yeast Anticancer Drug Screen. Data for the wt1 strain (AID 149);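 also: 0% = growth of vehicle-treated wt1 cultures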; settings: S. cerevisiae wt1 strain (SPY 50644) growth inhibition, hits give high values
In short: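 wt1 strain grown with compound or vehicle; inhibition taken from the growth difference.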

[3] = NCI Yeast Anticancer Drug Screen. Data for the rad50EPP+ strain (AID 151);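 also: 0% = growth of vehicle-treated control cultures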; settings: S. cerevisiae rad50 mutant strain, hits give high values
In short: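 Measured: growth inhibition of rad50EPP+ yeast. Reference: vehicle-treated controls. Screen uses strains with defined genetic alterations in DNA damage repair or cell cycle control.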

[4] = NCI Yeast Anticancer Drug Screen. Data for the mgt1 strain (AID 153); settings: S. cerevisiae mgt1 mutant growth inhibition, hits give high values
In short: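 Compounds were applied to mgt1 mutant yeast, and growth was then compared against vehicle-treated control cultures to give percent inhibition.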

[5] = NCI Yeast Anticancer Drug Screen. Data for the rad50 strain (AID 155);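 also: 0% = growth of vehicle-only cultures of the same strain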; settings: S. cerevisiae rad50 strain growth inhibition, hits give high values
In short: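 DNA repair mutant yeast, compound exposure, growth read-out; inhibition is taken relative to vehicle.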

[6] = NCI Yeast Anticancer Drug Screen. Data for the mec2-1 strain (AID 157); settings: S. cerevisiae mec2-1 strain, hits give high values
In short: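 Compounds were applied to mec2-1 yeast cells. Their growth was then compared with that of vehicle-treated cultures to give growth inhibition.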

[7] = NCI Yeast Anticancer Drug Screen. Data for the rad14 strain (AID 159);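 also: 0% = growth of vehicle-treated control cultures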; settings: S. cerevisiae rad14 strain growth inhibition, hits give high values
In short: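 DNA repair-defective yeast, compound-exposed; % growth inhibition derived by comparison with vehicle-treated controls.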

[8] = NCI Yeast Anticancer Drug Screen. Data for the sgs1 mgt1 strain (AID 161);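 also: 0% = growth of cultures given vehicle only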; settings: S. cerevisiae sgs1 mgt1 strain, hits give high values
In short: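 Growth of a repair-deficient yeast mutant was monitored after compound treatment and expressed as inhibition relative to vehicle-treated cultures.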

[9] = NCI Yeast Anticancer Drug Screen. Data for the CLN2oe strain (AID 163);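 also: 0% = growth of vehicle-only control cultures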; settings: S. cerevisiae CLN2oe strain, hits give high values
In short: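 Cells of an engineered yeast line with disturbed cell-cycle regulation are treated with compound. Inhibition of growth is then calculated relative to the vehicle-treated reference.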

[10] = NCI Yeast Anticancer Drug Screen. Data for the cln2 rad14 strain (AID 165);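 also: 0% = growth equal to vehicle treated cultures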; settings: S. cerevisiae cln2 rad14 strain, hits give high values
In short: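 Strain: cln2 rad14 yeast, altered in cell cycle control and DNA damage repair. Read-out: growth inhibition vs vehicle.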

[11] = NCI Yeast Anticancer Drug Screen. Data for the bub3 strain (AID 167); settings: S. cerevisiae bub3 mutant strain, hits give high values
In short: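 In this screen, a yeast mutant lacking normal mitotic checkpoint function is challenged with compound. Relative growth versus vehicle gives the inhibition value.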

[12] = NCI Yeast Anticancer Drug Screen. Data for the wt2 strain (AID 169);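 also: 0% = growth of vehicle-treated yeast cultures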; settings: S. cerevisiae wt2 strain growth inhibition, hits give high values
In short: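 Growth of compound-treated yeast is measured and expressed as inhibition relative to vehicle-only controls.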

[13] = NCI Yeast Anticancer Drug Screen. Data for the mlh1 strain (AID 171);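 also: 0% = growth of vehicle-treated control cultures of the same strain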; settings: S. cerevisiae mlh1 strain growth inhibition, hits give high values
In short: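 Test agents were incubated with yeast bearing a defined DNA damage repair or cell cycle control alteration; values are growth inhibition normalised to vehicle-treated cultures.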

[14] = NCI Yeast Anticancer Drug Screen. Data for the sgs1 strain (AID 173);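 also: 0% = growth of vehicle-only control cultures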; settings: S. cerevisiae sgs1 mutant, hits give high values
In short: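 Strain with an altered DNA repair or cell cycle pathway exposed to compound. Growth then measured. Value = inhibition versus vehicle control.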

[15] = NCI Yeast Anticancer Drug Screen. Data for the mlh1 rad18 strain (AID 175); settings: S. cerevisiae mlh1 rad18 strain growth inhibition, hits give high values
In short: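 A repair-deficient yeast strain is exposed to test compound, and growth is scored relative to vehicle-treated controls.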

[16] = NCI Yeast Anticancer Drug Screen. Data for the rad18 strain (AID 177); settings: S. cerevisiae rad18 mutant growth inhibition, hits give high values
In short: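 DNA-repair-defective yeast; compound treatment; growth inhibition scored against vehicle.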

[17] = at 5.0 µM (retest, dose inferred, filed as 0.5)
[18] = at 50.0 µM (retest, dose inferred, filed as 5.0)

SMILES: CC1CC(Br)C(=O)O1 (stereo unspecified)
- growth inhibition ([1]; at 1.2 µM): -27%
- growth inhibition ([1]; at 3.7 µM): -35%
- growth inhibition ([1]; at 11.0 µM): -18%
- growth inhibition ([1]; at 33.0 µM): 89% (active)
- growth inhibition ([1]; at 100.0 µM): 92% (active)
- growth inhibition ([2]; at 1.2 µM): -48%
- growth inhibition ([2]; at 3.7 µM): -49%
- growth inhibition ([2]; at 11.0 µM): -22%
- growth inhibition ([2]; at 33.0 µM): 67%
- growth inhibition ([2]; at 100.0 µM): 88% (active)
- growth inhibition ([3]; at 1.2 µM): 12%
- growth inhibition ([3]; at 3.7 µM): 11%
- growth inhibition ([3]; at 11.0 µM): 34%
- growth inhibition ([3]; at 33.0 µM): 88% (active)
- growth inhibition ([3]; at 100.0 µM): 89% (active)
- growth inhibition ([4]; at 1.2 µM): -52%
- growth inhibition ([4]; at 3.7 µM): -49%
- growth inhibition ([4]; at 11.0 µM): -24%
- growth inhibition ([4]; at 33.0 µM): 69%
- growth inhibition ([4]; at 100.0 µM): 86% (active)
- growth inhibition ([5]; at 1.2 µM): -67%
- growth inhibition ([5]; at 3.7 µM): -55%
- growth inhibition [5, 17]: -14%
- growth inhibition ([5]; at 11.0 µM): -34%
- growth inhibition ([5]; at 33.0 µM): 74% (active)
- growth inhibition [5, 18]: 95% (active)
- growth inhibition ([5]; at 50.0 µM): 86.7% (active)
- growth inhibition ([5]; at 100.0 µM): 89% (active)
- growth inhibition ([6]; at 1.2 µM): -30%
- growth inhibition ([6]; at 3.7 µM): -18%
- growth inhibition [6, 17]: 1%
- growth inhibition ([6]; at 11.0 µM): 31%
- growth inhibition ([6]; at 33.0 µM): 95% (active)
- growth inhibition [6, 18]: 98% (active)
- growth inhibition ([6]; at 50.0 µM): 92.2% (active)
- growth inhibition ([6]; at 100.0 µM): 95% (active)
- growth inhibition ([7]; at 1.2 µM): -49%
- growth inhibition ([7]; at 3.7 µM): -42%
- growth inhibition ([7]; at 11.0 µM): -30%
- growth inhibition ([7]; at 33.0 µM): 58%
- growth inhibition ([7]; at 100.0 µM): 85% (active)
- growth inhibition [8, 17]: 9%
- growth inhibition [8, 18]: 77% (active)
- growth inhibition ([8]; at 50.0 µM): 87.8% (active)
- growth inhibition ([9]; at 1.2 µM): -44%
- growth inhibition ([9]; at 3.7 µM): -44%
- growth inhibition ([9]; at 11.0 µM): -13%
- growth inhibition ([9]; at 33.0 µM): 95% (active)
- growth inhibition ([9]; at 100.0 µM): 96% (active)
- growth inhibition [10, 17]: 39%
- growth inhibition [10, 18]: 86% (active)
- growth inhibition ([10]; at 50.0 µM): 84.8% (active)
- growth inhibition ([11]; at 1.2 µM): 8%
- growth inhibition ([11]; at 3.7 µM): 22%
- growth inhibition [11, 17]: 44%
- growth inhibition ([11]; at 11.0 µM): 74% (active)
- growth inhibition ([11]; at 33.0 µM): 96% (active)
- growth inhibition [11, 18]: 98% (active)
- growth inhibition ([11]; at 50.0 µM): 88.5% (active)
- growth inhibition ([11]; at 100.0 µM): 97% (active)
- growth inhibition ([12]; at 1.2 µM): -52%
- growth inhibition ([12]; at 3.7 µM): -40%
- growth inhibition ([12]; at 11.0 µM): -25%
- growth inhibition ([12]; at 33.0 µM): 30%
- growth inhibition ([12]; at 100.0 µM): 86% (active)
- growth inhibition ([13]; at 1.2 µM): -54%
- growth inhibition ([13]; at 3.7 µM): -51%
- growth inhibition ([13]; at 11.0 µM): -18%
- growth inhibition ([13]; at 33.0 µM): 79% (active)
- growth inhibition ([13]; at 100.0 µM): 90% (active)
- growth inhibition ([14]; at 1.2 µM): -41%
- growth inhibition ([14]; at 3.7 µM): -40%
- growth inhibition ([14]; at 11.0 µM): -31%
- growth inhibition ([14]; at 33.0 µM): 68%
- growth inhibition ([14]; at 100.0 µM): 88% (active)
- growth inhibition [15, 17]: -9%
- growth inhibition [15, 18]: 97% (active)
- growth inhibition ([15]; at 50.0 µM): 83.8% (active)

SMILES: S=C1NC2(CCCCC2)NC12CCCCC2
- growth inhibition ([1]; at 1.2 µM): -1%
- growth inhibition ([1]; at 3.7 µM): -5%
- growth inhibition ([1]; at 11.0 µM): -3%
- growth inhibition ([1]; at 33.0 µM): 2%
- growth inhibition ([1]; at 100.0 µM): -1%
- growth inhibition ([2]; at 1.2 µM): -2%
- growth inhibition ([2]; at 3.7 µM): -3%
- growth inhibition ([2]; at 11.0 µM): 3%
- growth inhibition ([2]; at 33.0 µM): 8%
- growth inhibition ([2]; at 100.0 µM): 13%
- growth inhibition ([3]; at 1.2 µM): -2%
- growth inhibition ([3]; at 3.7 µM): 0%
- growth inhibition ([3]; at 11.0 µM): 2%
- growth inhibition ([3]; at 33.0 µM): 8%
- growth inhibition ([3]; at 100.0 µM): 7%
- growth inhibition ([4]; at 1.2 µM): -2%
- growth inhibition ([4]; at 3.7 µM): -8%
- growth inhibition ([4]; at 11.0 µM): 5%
- growth inhibition ([4]; at 33.0 µM): 17%
- growth inhibition ([4]; at 100.0 µM): 10%
- growth inhibition ([5]; at 1.2 µM): 0%
- growth inhibition ([5]; at 3.7 µM): 9%
- growth inhibition [5, 17]: 11%
- growth inhibition ([5]; at 11.0 µM): 19%
- growth inhibition ([5]; at 33.0 µM): 19%
- growth inhibition [5, 18]: 33%
- growth inhibition ([5]; at 50.0 µM): 44.9%
- growth inhibition ([5]; at 100.0 µM): 11%
- growth inhibition ([6]; at 1.2 µM): -12%
- growth inhibition ([6]; at 3.7 µM): -19%
- growth inhibition [6, 17]: 3%
- growth inhibition ([6]; at 11.0 µM): -18%
- growth inhibition ([6]; at 33.0 µM): -1%
- growth inhibition [6, 18]: 23%
- growth inhibition ([6]; at 50.0 µM): 4.85%
- growth inhibition ([6]; at 100.0 µM): 2%
- growth inhibition ([7]; at 1.2 µM): -2%
- growth inhibition ([7]; at 3.7 µM): -7%
- growth inhibition ([7]; at 11.0 µM): -1%
- growth inhibition ([7]; at 33.0 µM): 0%
- growth inhibition ([7]; at 100.0 µM): 3%
- growth inhibition [8, 17]: 30%
- growth inhibition [8, 18]: 69%
- growth inhibition ([8]; at 50.0 µM): 13.8%
- growth inhibition ([9]; at 1.2 µM): -7%
- growth inhibition ([9]; at 3.7 µM): -3%
- growth inhibition ([9]; at 11.0 µM): -2%
- growth inhibition ([9]; at 33.0 µM): 6%
- growth inhibition ([9]; at 100.0 µM): 9%
- growth inhibition [10, 17]: -30%
- growth inhibition [10, 18]: 2%
- growth inhibition ([10]; at 50.0 µM): -2%
- growth inhibition ([11]; at 1.2 µM): -18%
- growth inhibition ([11]; at 3.7 µM): -14%
- growth inhibition [11, 17]: 16%
- growth inhibition ([11]; at 11.0 µM): 3%
- growth inhibition ([11]; at 33.0 µM): 2%
- growth inhibition [11, 18]: 20%
- growth inhibition ([11]; at 50.0 µM): 14.5%
- growth inhibition ([11]; at 100.0 µM): 6%
- growth inhibition ([12]; at 1.2 µM): -2%
- growth inhibition ([12]; at 3.7 µM): -2%
- growth inhibition ([12]; at 11.0 µM): 3%
- growth inhibition ([12]; at 33.0 µM): 14%
- growth inhibition ([12]; at 100.0 µM): 16%
- growth inhibition ([13]; at 1.2 µM): -6%
- growth inhibition ([13]; at 3.7 µM): -5%
- growth inhibition ([13]; at 11.0 µM): 0%
- growth inhibition ([13]; at 33.0 µM): 1%
- growth inhibition ([13]; at 100.0 µM): -2%
- growth inhibition ([14]; at 1.2 µM): -1%
- growth inhibition ([14]; at 3.7 µM): -3%
- growth inhibition ([14]; at 11.0 µM): 2%
- growth inhibition ([14]; at 33.0 µM): 8%
- growth inhibition ([14]; at 100.0 µM): 12%
- growth inhibition [15, 17]: -9%
- growth inhibition [15, 18]: 49%
- growth inhibition ([15]; at 50.0 µM): 27.3%
- growth inhibition ([16]; at 1.2 µM): -3%
- growth inhibition ([16]; at 3.7 µM): -1%
- growth inhibition ([16]; at 11.0 µM): 15%
- growth inhibition ([16]; at 33.0 µM): 24%
- growth inhibition ([16]; at 100.0 µM): 7%
